Compound activity: PubChem, several laboratories
Most compounds without a hit are left out; they make up all but 3.9% or so of the library.
3CLpro inhibitor – SARS-CoV 3CLpro protease inhibition; P0C6X7; recombinant SARS-CoV 3CLpro, quenched FRET peptide cleavage; inhibition, % at 6 µM; 290,000 tested, 0.14% active; AID 1706; in the data active = inhibition above about 12%
BoNT A protease – inhibitors of Botulinum neurotoxin A light chain protease | multiplex microsphere protease substrate cleavage, flow cytometry | inhibition, % at 10 µM | 360,000 tested, 0.17% active | AID 588499
Anthrax LF prot – anthrax lethal factor protease inhibition; multiplex microsphere protease cleavage assay, LF; inhibition, % at 10 µM; 360,000 tested, 0.12% active
CCHFV vOTU inh – blocks the CCHF virus ovarian tumor domain protease. CCHFV vOTU protease, Pep-AMC fluorescence. AID 651958. 370,000 tested, 0.55% active. inhibition, % at 11.5 µM; in the data active = inhibition above about 30%
Autofluor counter – flagged as autofluorescent in microsphere protease counterscreen; fluorescence intensity (concentration not given with the values); AID 624483; 360,000 tested, 3.1% active; compound autofluorescence counterscreen, microsphere flow cytometry; stronger effect = higher value; in the data active = fluorescence intensity above about 16000; inconclusive = no clear call, values can overlap the other calls
BoNT F protease – BoNT F light chain protease inhibition; 360,000 tested, 0.22% active; inhibition, % at 10 µM; Multiplex microsphere protease cleavage assay, flow cytometry; in the data active = inhibition above about 35%, passing the limit was not always enough; inconclusive = no clear call, values can overlap the other calls
Each line names hits and unclear results; the compound was inactive in the other large screens. Cut-off read from the data, not from the text of the source, unless noted: active = inhibition above about 30%; inconclusive = no clear call, values can overlap the other calls; inactive = below that.

Cc1ccc(C(=O)Nc2ccc(S(=O)(=O)N3CCCC3)cc2)o1	none
CSc1nc2c(c(-c3ccccc3)c1C#N)CCC2	BoNT A protease inconclusive, Autofluor counter 21295
CCOc1ccccc1Nc1nc(N)nc(CSc2nncn2C)n1	Autofluor counter 23051
CCCCN1C(=O)C2C3C=CC(C2C1=O)C1C2C(=O)N(CCCC)C(=O)C2C31 (stereo not given)	none
Cc1cccc(NC(=S)NNC(=O)CCn2cc(C)cn2)c1	BoNT A protease inconclusive, Autofluor counter 22732
COc1ccc(/C=C2\C(=N\O)C3CCN2CC3)cc1	none
CC1CCCC(C)N1CCCNC(=O)Cn1c(=O)c2cccn2c2cccnc21 (stereo not given)	none
O=C(NC1CCCCN(Cc2ccc(OC(F)(F)F)cc2)C1=O)c1cccc(F)c1 (stereo not given)	none (no result: 3CLpro inhibitor, BoNT A protease, Anthrax LF prot, Autofluor counter, BoNT F protease)
CCSc1nnc([C@H](Cc2ccccc2)NC(=O)OC(C)(C)C)o1	Autofluor counter 23861
COC(=O)C1=C(C)N(C)C(=O)NC1c1cc(Cl)cc(Cl)c1OC (stereo not given)	BoNT A protease inconclusive, Autofluor counter 17435
Cc1cc(C)c(NC(=O)CCc2c(C)noc2C)c(C)c1	none (no result: 3CLpro inhibitor)
CCOC(=O)C(=CNc1cc(C)ccc1C)C(=O)OCC	Autofluor counter 17727
O=C(N/C(=C\c1ccc(Br)cc1)C(=O)N1CCOCC1)c1ccccc1Cl	none
O=C(NC1CCS(=O)(=O)C1)c1ccccc1Cl (stereo not given)	none (no result: 3CLpro inhibitor)
CC(C)C(=O)NC(C)C(c1cccs1)N1CCN(C)CC1 (stereo not given)	Autofluor counter 23161
COc1cccc(C(=O)N2CCN(Cc3cccc(F)c3)CC2)c1	Autofluor counter 23288
CCCC(=O)Nc1ccc2oc(-c3ccncc3)nc2c1	Autofluor counter 16375
NC(=O)C1(N2CCCCC2)CCN(Cc2ccc(F)cc2)CC1	Autofluor counter 21961
COc1ccc(C2C(=O)N(C3CCCCCC3)CC(=O)N2Cc2ccccc2)cc1OC (stereo not given)	Autofluor counter 19721
COc1ccccc1N1CCN(C(=O)c2ccc(CS(=O)(=O)c3ccccc3OC)o2)CC1	Autofluor counter 16680
CC1=CCC(C(=O)O)(C(=O)N/N=C/c2cccs2)C(c2ccc(Cl)cc2)C1 (stereo not given)	Autofluor counter 19841
CCc1c(O)nc(SCc2ccccc2)n(C(C)CC)c1=O (stereo not given)	Autofluor counter 21259 (no result: CCHFV vOTU inh)
O=C1CC(c2ccccc2)CC(O)=C1C=NC1CCCCCC1 (stereo not given)	none
CC(SCc1ccccc1)C(=O)Nc1ccc2c(c1)OCO2 (stereo not given)	Autofluor counter 16775
CCOc1cc(C=NN2CCN(Cc3ccc(C)cc3)CC2)ccc1O	none (no result: 3CLpro inhibitor, BoNT A protease, Anthrax LF prot, Autofluor counter, BoNT F protease)
O=C(Cn1nc(Cl)nc1Cl)c1cc2ccccc2oc1=O	Autofluor counter 16246
CC(C)(C)OC(=O)NCCc1nnc(SCC(=O)Nc2cccc(Cl)c2)o1	Autofluor counter 22287
CCCCNC(=O)Nc1cc(C(F)(F)F)c[nH]c1=O	Autofluor counter 24583
Cc1ccc(C(=O)NCC(=O)OCC(=O)NC(C)C2CC3CCC2C3)cc1 (stereo not given)	Autofluor counter inconclusive (no result: 3CLpro inhibitor)
CC(=NCc1ccco1)c1c(O)n(C)c(=O)n(C)c1=O	Autofluor counter 21713
CCOC(=O)/C(=C/C1=CC(=C/N(C)C)/C(=O)O1)C(C)=O	BoNT F protease 36
c1ccc(-c2nnc3n2N=C(c2ccc4c(c2)OCO4)CS3)nc1	Autofluor counter 18035
Clc1cccc(N2CCNCC2)c1Cl	Autofluor counter 19873
O=C(O)C1CC=CCC1C(=O)NCc1ccc2c(c1)OCO2 (stereo not given)	Autofluor counter 23458
Cc1ccc2c3c(c(SCC(=O)Nc4nonc4C)nc2c1)CCCC3	BoNT A protease inconclusive, Autofluor counter 23233
Fc1ccccc1Oc1nc(-c2ccncc2)nc2ccccc12	BoNT A protease inconclusive, BoNT F protease inconclusive
COc1ccc(N2CCN(CCCNC(=O)CCOC(C)(C)C)CC2)cc1	none (no result: 3CLpro inhibitor, BoNT A protease, Anthrax LF prot, Autofluor counter, BoNT F protease)
Cc1ccc(S(=O)(=O)N2CCCCC2C(=O)NCc2ccco2)cc1 (stereo not given)	none
CCCCn1c(SCC(=O)Nc2nnc(C(C)C)s2)nc2c1c(=O)n(C)c(=O)n2C	Autofluor counter 20755
O/N=C1/C(=C\c2ccccc2)N2CCC1CC2	Autofluor counter 19798
O=C(Nc1ccc(Cl)cc1C(=O)NCC1CCCO1)c1ccco1 (stereo not given)	Autofluor counter 23431
COc1cc(C(=O)Nc2ccc(S(=O)(=O)NC(C)(C)C)cc2)cc(OC)c1OC	none
Cc1cc(C)c(S(=O)(=O)N2CCN(c3ccccn3)CC2)c(C)c1	none (no result: 3CLpro inhibitor)
O=C(COC(=O)c1ccc(O)cc1)Nc1ccc(S(=O)(=O)N2CCCC2)cc1	none (no result: 3CLpro inhibitor)
CC(=O)N1CCc2[nH]c3ccccc3c2C1	Autofluor counter 17082
Nc1cc2c([N+](=O)[O-])cccc2o1	BoNT F protease 38
O=C(c1cnccn1)N1CCN(S(=O)(=O)c2ccc3ccccc3c2)CC1	none
CCOP(=O)(OCC)c1nc(/C=C/c2ccccc2)oc1NCc1ccccc1	none
Cc1cccc(Oc2coc3cc(OC(=O)c4cncc(Br)c4)ccc3c2=O)c1	none
S=C(NCCc1ccccc1)Nc1c(Cl)cccc1Cl	BoNT A protease inconclusive, BoNT F protease inconclusive
C#Cc1cccc(Nc2nc(NC(C)C)nc3ccsc23)c1	none (no result: 3CLpro inhibitor)
COc1cccc(NC(=O)CNC(=O)c2ccc(OC)c(OC)c2)c1	none
COc1ccc(/C=C/C(=O)OC(C)CN2CCCCC2)cc1 (stereo not given)	BoNT F protease inconclusive
O=C(NCc1cccs1)c1noc2c1CCCCC2	Autofluor counter 16908
Cc1cccc(NC(=O)c2cc(NC(=O)C3CC=CCC3C(=O)O)ccc2N2CCOCC2)c1 (stereo not given)	Autofluor counter 23987
CCOC(=O)N1CCC(NC(=O)CSCc2nc(-c3ccc(OC)c(OC)c3)oc2C)CC1	BoNT A protease inconclusive, Autofluor counter 20515
CCC(=O)NC(c1ccc([N+](=O)[O-])cc1)c1c(O)ccc2ccccc12 (stereo not given)	BoNT A protease inconclusive, Autofluor counter 24260
CC(C)(C)Nc1nc(C(N)=O)nc(N2CCOCC2)n1	Autofluor counter 24325
COc1ccc(NC(=O)COC(=O)CCCc2c[nH]c3ccccc23)cc1	none
Cc1ccc(-n2c(C)cn(C(=O)c3ccccc3)c2=S)cc1	none
O=C(NC1CCCCN(Cc2ccc(OC(F)(F)F)cc2)C1=O)c1cccc(C(F)(F)F)c1 (stereo not given)	none (no result: 3CLpro inhibitor, BoNT A protease, Anthrax LF prot, Autofluor counter, BoNT F protease)
CCOP(=O)(OCC)c1nc(/C=C/c2ccccc2)oc1NCc1ccc(OC)cc1	Autofluor counter 24914
O=C(C(c1ccccc1)c1ccccc1)N1CCC(c2nc(-c3ccccc3Cl)no2)CC1	none
